# In PubChem BioAssay (NCATS):
# Records with an inconclusive call do not appear. A number with no mark means an inactive call. Activity calls are given as the source filed them. Calls follow the shape of the dose curve; as a rule, active = well fitted inhibition curve with a large enough effect; inconclusive = small, poorly fitted or top-dose-only effect; inactive = flat fitted curve, though single readings scatter.
# Legend:
# Assay in all cases: Cytotoxic Profiling of Annotated Libraries Using Quantitative High-Throughput Screening (AID 1296008); also: nearly all actives have a fitted effect of over 60% in size
# Conditions in all cases: Five cell lines viability, CellTiter-Glo ATP luminescence, 48-72 h; max response: stronger effect = lower value
# CRL-7250 = normal cell line; tested on: CRL-7250
# Summary of the method: (§1)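 Cells exposed to compounds for 48 or 72 hr at 37 degrees Celsius. Viability read as ATP-coupled luminescence with CellTiter-Glo after 10 min at room temperature.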
# HaCat = tested on: HaCat
# Summary of the method: as §1
# KB-3-1 = tested on: KB-3-1
# Summary of the method: as §1
# NIH3T3 = tested on: NIH3T3
# Summary of the method: as §1
# % is scaled to controls: 0 for no effect and ±100 for the full control effect; potency is read from the fitted curve at half-maximal effect.
compound,measurement,setting,value
CC(=O)O[C@H]1CC(C)(C)CC2[C@]13CO[C@@]21CCC2[C@@]4(C)CC[C@H](O[C@@H]5OC[C@H](O[C@@H]6O[C@H](CO)[C@@H](O)[C@H](O)[C@H]6O[C@@H]6OC[C@@H](O[C@@H]7O[C@H](CO)[C@@H](O)[C@H](O)[C@H]7O)[C@H](O)[C@H]6O)[C@H](O)[C@H]5O[C@@H]5O[C@H](CO)[C@@H](O)[C@H](O)[C@H]5O)[C@@](C)(CO)C4CC[C@@]2(C)[C@]1(C)C[C@H]3O (stereo partly specified),Potency,CRL-7250,2.19 µM (active)
same,max response,HaCat,2.18%
same,max response,KB-3-1,-6.99%
CC1(C)CC[C@]2(C(=O)O)CC[C@]3(C)C(=CCC4[C@@]5(C)C[C@@H](O)[C@H](O)C(CO)(CO)C5CC[C@]43C)C2[C@@H]1O (stereo partly specified),Potency,CRL-7250,7.96 µM (active)
same,max response,HaCat,-58.7%
same,Potency,KB-3-1,10 µM (active)
same,max response,NIH3T3,-1.94%
COc1c(C(C)C)c(O)c(O)c2c1C(OC)[C@H]1OC(=O)[C@@]23CCCC(C)(C)[C@H]13 (stereo partly specified),outcome,CRL-7250,inactive
same,max response,HaCat,-9.13%
same,outcome,KB-3-1,inactive
same,max response,NIH3T3,-6.75%
COc1ccccc1C(=O)Nc1cccc(NC(=O)c2cccc(C)c2)c1,max response,CRL-7250,-5.11%
same,max response,HaCat,3.09%
same,max response,KB-3-1,4.14%
CC(=O)OC1C(=O)C2C3OCC4=C3[C@@](C)(CC[C@@H]4O)CC[C@]2(C)[C@H]1C(C)C (stereo partly specified),max response,CRL-7250,0.411%
same,max response,HaCat,-13.7%
same,max response,KB-3-1,4.67%
same,max response,NIH3T3,1.97%
O=C(Nc1ccc(-c2ccc(Cl)c(Cl)c2)cc1)C1=C(O)c2ccccc2S(=O)(=O)N1,outcome,CRL-7250,inactive
same,max response,HaCat,-6.44%
same,max response,KB-3-1,-12.4%
CN(C)C(=O)Nc1cc(-c2ccccc2)ccc1N(C)C,max response,CRL-7250,-26.2%
same,max response,HaCat,-16%
same,max response,KB-3-1,-8.42%
COc1ccc(-c2c(C)nn3c(NCCN4CCOCC4)cc(C)nc23)cc1OC,max response,CRL-7250,-19%
same,max response,HaCat,-11.4%
same,outcome,KB-3-1,inactive
COc1cc(-c2cn(C3CCc4c(F)cccc4N(CC(F)(F)F)C3=O)nn2)ccc1-n1cnc(C)c1 (stereo unspecified),max response,CRL-7250,-13.5%
same,max response,HaCat,-32.4%
same,max response,KB-3-1,-16.9%
O=C(NCC(=O)N1CCCC1)Nc1ccc2cnccc2c1,max response,CRL-7250,-0.26%
same,max response,HaCat,-20.6%
same,max response,KB-3-1,-4.72%
same,max response,NIH3T3,-5.01%
CN(C)[C@@H]1CCc2[nH]c3ccc(NC(=O)c4ccc(F)cc4)cc3c2C1,max response,CRL-7250,-12.5%
same,max response,HaCat,-11.8%
same,max response,KB-3-1,1.75%
CCCCCc1ccc(/C=C/C(=O)Nc2cc(Cl)ccc2C(=O)O)cc1,max response,CRL-7250,-6.38%
same,max response,HaCat,-35.2%
same,max response,KB-3-1,-3.71%
Nc1c(S(=O)(=O)c2ccccc2)c2nc3ccccc3nc2n1-c1ccc(F)cc1,max response,CRL-7250,2.31%
same,max response,HaCat,-0.67%
same,max response,KB-3-1,9.53%
same,outcome,NIH3T3,inactive
C/C(=C/CO)CCC1C(C)CCC2C(C)(C)CCCC12C (stereo unspecified),max response,CRL-7250,-3.35%
same,max response,HaCat,-18.8%
same,max response,KB-3-1,6.99%
same,max response,NIH3T3,1.98%
C=CC(=O)N1CCC[C@@H](n2nc(-c3cccc(C(=O)Nc4ccc(C(C)C)c(C)c4)c3)c3c(N)ncnc32)C1,Potency,CRL-7250,20.6 µM (active)
same,Potency,HaCat,16.4 µM (active)
same,max response,KB-3-1,-9.98%
COc1cccc(CN(C(=O)CC(C)(C)C)[C@H]2C[C@H](C(=O)N3CCNCC3)N(Cc3ccc4c(c3)OCO4)C2)c1,outcome,CRL-7250,inactive
same,max response,HaCat,-6.86%
same,outcome,KB-3-1,inactive
CCO[C@H]1CN(C2CCC(O)(c3ccc4c(c3)OCO4)CC2)C[C@@H]1NC(=O)CNC(=O)c1cccc(C(F)(F)F)c1 (stereo partly specified),max response,CRL-7250,1.15%
same,max response,HaCat,1.49%
same,max response,KB-3-1,7%
OC1(CN2CCC(COc3noc4cccc(O[C@@H]5CCOC5)c34)CC2)CCOCC1,max response,CRL-7250,-0.0295%
same,max response,HaCat,-23.1%
same,max response,KB-3-1,2.03%
same,max response,NIH3T3,-22.8%
CCn1c(N)c(C(=O)NC)c(=O)c2ccc(C#CC(C)(O)COC)nc21 (stereo unspecified),max response,CRL-7250,-33.6%
same,max response,HaCat,-27.4%
same,max response,KB-3-1,1.64%
CN1CCN(c2ccc(OC(F)(F)F)c(Nc3ncc4c(n3)-c3c(c(C(N)=O)nn3CCO)CC4)c2)CC1,max response,CRL-7250,-11.3%
same,Potency,HaCat,0.259 µM (active)
same,Potency,KB-3-1,0.0366 µM (active)
Cc1cn2c(n1)Cc1ccc(Cl)cc1C(c1ccc(N)cc1)=N2,max response,CRL-7250,-3.82%
same,max response,HaCat,1.21%
same,max response,KB-3-1,1.16%
same,max response,NIH3T3,-15.7%
O=C(NCCN1CCC(n2c(=O)[nH]c3ccccc32)CC1)c1ccc2ccccc2c1,max response,CRL-7250,1.03%
same,max response,HaCat,-42.4%
same,max response,KB-3-1,-2.44%
CC(=O)O[C@H]1C[C@@](O)(C(C)C)[C@@H]2[C@@H](OC(=O)c3ccc(O)cc3)CC(C)=CC[C@@]12C,max response,CRL-7250,3.65%
same,max response,HaCat,-1.16%
same,max response,KB-3-1,6.43%
same,max response,NIH3T3,-25.3%
Fc1ccc(-c2nc(-c3c(F)cccc3F)[nH]c2-c2ccncc2)cc1,max response,CRL-7250,-5.53%
same,max response,HaCat,-17.9%
same,max response,KB-3-1,3.89%
CCOC(=O)c1cnn(-c2ccccc2)c1NC(=O)c1cc2nc(-c3ccco3)cc(C(F)(F)Cl)n2n1,max response,CRL-7250,-4.16%
same,max response,HaCat,3.78%
same,max response,KB-3-1,6.18%
COc1ccc(NC(=O)c2ccc(C(=N)N(C)C)cc2)c(C(=O)Nc2ccc(Cl)cn2)c1,max response,CRL-7250,3.5%
same,max response,HaCat,-16.4%
same,max response,KB-3-1,2.86%
Cc1cnn(-c2ccccc2)c1NC(=O)COCc1ccccc1,max response,CRL-7250,-16.8%
same,max response,HaCat,3.62%
same,max response,KB-3-1,3.83%
O=C(Nc1ccc(Cl)cc1)c1ccccc1NCc1ccncc1,max response,CRL-7250,0.592%
same,max response,HaCat,-24.7%
same,max response,KB-3-1,-12.3%
COC(CCc1ccc(O)cc1)CC(=O)CCc1ccc(O)cc1 (stereo unspecified),max response,CRL-7250,3.53%
same,max response,HaCat,-18.6%
same,outcome,KB-3-1,inactive
O=[N+]([O-])c1cn2c(n1)OC[C@@H](OCc1ccc(-c3ccc(OC(F)(F)F)cc3)nc1)C2,max response,CRL-7250,2.36%
same,max response,HaCat,-7.6%
same,max response,KB-3-1,-0.53%
same,max response,NIH3T3,-0.0728%
C=CC(=O)N1CCCC(n2nc(-c3ccc(Oc4ccccc4)cc3)c3c(N)ncnc32)C1 (stereo unspecified),max response,CRL-7250,3.87%
same,Potency,HaCat,1.3 µM (active)
same,max response,KB-3-1,-21.4%
COc1ccc(C2(CNC(=O)c3ccc(NC(=O)c4ccco4)cc3)CCOCC2)cc1,max response,CRL-7250,-30.6%
same,max response,HaCat,-26.6%
same,max response,KB-3-1,8.83%
Nc1nc2c(ncn2C2OC3COP(=O)(O)OC3C2O)c(=O)[nH]1 (stereo unspecified),max response,CRL-7250,-27.3%
same,max response,HaCat,-25.5%
same,max response,KB-3-1,9.92%
CC(C)(C)C1CCN(C(=O)n2ncc(C(O)(c3ccccc3)c3ccccc3)n2)CC1,outcome,CRL-7250,inactive
same,max response,HaCat,-7.63%
same,max response,KB-3-1,-15.2%
CCN(CCNC(=O)Nc1ccccc1Br)c1cccc(C)c1,max response,CRL-7250,-1.67%
same,max response,HaCat,0.35%
same,max response,KB-3-1,2.25%
C=C1/C(=C/C=C2\CCC[C@]3(C)[C@@H]([C@H](C)/C=C/[C@H](O)C4CC4)CC[C@@H]23)C[C@@H](O)C[C@@H]1O,max response,CRL-7250,-7.4%
same,max response,HaCat,-5.44%
same,max response,KB-3-1,7.77%
CC(=O)N[C@H]1[C@H](O[C@H]2CC[C@@]3(C)C(CC[C@]4(C)C3CC=C3C5CC(C)(C)CC[C@]5(C(=O)O)C(O)C[C@]34C)C2(C)C)O[C@H](CO[C@@H]2O[C@H](C)[C@H](O)[C@H](O)[C@H]2O[C@@H]2OC[C@@H](O)[C@H](O)[C@H]2O)[C@@H](O)[C@@H]1O (stereo partly specified),max response,CRL-7250,-3.47%
same,max response,HaCat,-18.2%
same,max response,KB-3-1,3.32%
Cc1cccc(C#Cc2cc(F)cc(C#N)c2)n1,max response,CRL-7250,-2.01%
same,max response,HaCat,-1.48%
same,max response,KB-3-1,2.45%
COc1cc(NC(=O)c2cc(C3CC3)on2)c(OC)cc1Cl,max response,CRL-7250,-0.243%
same,max response,HaCat,-5.44%
same,max response,KB-3-1,7.13%
same,max response,NIH3T3,-5.84%
CC(C)n1c(=O)c(C(=O)NC2CC3CCC(C2)N3C[C@@H](O)CN(C)S(C)(=O)=O)cc2ccccc21 (stereo partly specified),max response,CRL-7250,-15.6%
same,max response,HaCat,-16.2%
same,max response,KB-3-1,-11.4%
same,max response,NIH3T3,-22.5%
CC#C[C@@H](CC(=O)O)c1ccc(OCc2ccc(CN3CCC4(C=Cc5ccccc54)CC3)s2)cc1,outcome,CRL-7250,inactive
same,max response,HaCat,1.71%
same,max response,KB-3-1,-9.33%
same,outcome,NIH3T3,inactive
